Unmarked numbers belong to inactive results. Calls of active or inactive are those of the source. How the calls were made is not given here.
System: HIV-1 nucleocapsid protein NCp7 (binding to TG oligonucleotide)
Assay: HIV Nucleocapsid (AID 346);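 further: potency is for inhibitors that block NC binding and lower polarization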
Details: HIV-1 NC / fluorescein-TGTGTGTG probe, fluorescence polarization
Method in brief: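 10 nM TG4xF probe with 100 nM nucleocapsid protein in high-salt Hepes pH 7.5 (250mM NaCl) containing 1uM ZnCl2 and reducing agents. Compound inhibition of binding was read as fluorescein polarization after 1 hr at room temperature.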
Potency means the concentration at half of the fitted maximal effect.

| Compound | Potency |
| --- | --- |
| COc1cccc(-c2nccc(NCc3ccc(OC)cc3OC)n2)c1 | > 20 µM |
| COCCn1c(=O)c(-c2cccs2)nc2cnc(N3CCN(C)CC3)nc21 | > 20 µM |
| COc1ccc(-n2c(=O)c(-c3cccc(Cl)c3)nc3cncnc32)cc1 | > 4 µM |
| c1cncc(CNc2ncncc2-c2cccnc2)c1 | > 20 µM |
| CN1CCN(c2ncnc3ccc(-c4ccccc4C(F)(F)F)cc23)CC1 | > 20 µM |
| COc1ccc(-c2nc3cnc(Nc4cccc(OC)c4)nc3n(Cc3cccs3)c2=O)cc1 | 0.247 µM (active) |
| Cc1noc(C)c1C(=O)N1CCC2(CCCN(C(c3ccccc3)c3ccccc3)C2)CC1 | > 20 µM |
| COc1ccc(-c2nc3cnc(OCc4ccccc4)nc3n(CCC#N)c2=O)cc1 | > 20 µM |
| CS(=O)(=O)N1CCC2(CCN(C(=O)Nc3cccc(C#N)c3)CC2)CC1 | > 20 µM |
| CS(=O)(=O)N1CCC[C@@]2(CCN(C(=O)Nc3cccc(F)c3)C2)C1 | > 20 µM |
| CN(C)C(=O)c1ccc(-c2nccc(N(C)Cc3ccco3)n2)cc1 | > 20 µM |
| COCCn1c(=O)c(C)nc2cnc(Nc3cccc(OC)c3)nc21 | > 20 µM |
| CCNc1ncc2nc(-c3ccc(OC)cc3)c(=O)n(C)c2n1 | > 20 µM |
| Cn1cccc1C(=O)N1CCC2(CC1)CN(C(=O)Nc1cccc(C#N)c1)C2 | > 20 µM |
| FC(F)(F)c1ccccc1-c1nccc(-n2ccnc2)n1 | > 20 µM |
| COc1ccc(-n2c(=O)c(-c3cccc(C#N)c3)nc3cnc(N4CCNCC4)nc32)cc1 | > 20 µM |
| CN(C)c1ncc2nc(-c3cc(F)cc(F)c3)c(=O)n(Cc3cccs3)c2n1 | > 4 µM |
| CC(C)NC(=O)N1CCC2(CC1)CCN(C(=O)c1ccncc1)CC2 | > 20 µM |
| COCCn1c(=O)c(-c2ccccc2)nc2cnc(N3CCN(C)CC3)nc21 | > 20 µM |
| COc1ccccc1CCn1c(=O)c(-c2ccc(F)c(F)c2)nc2cncnc21 | > 20 µM |

| Compound | Potency |
| --- | --- |
| O=C(Nc1ccccc1)N1CCC2(CC1)CCN(C(=O)c1ccco1)CC2 | > 20 µM |
| O=C(c1csnn1)N1CCC[C@@]2(CCN(c3ccncc3)C2)C1 | > 20 µM |
| COCC(=O)N1CCC2(CCN(Cc3cc(C(F)(F)F)cc(C(F)(F)F)c3)CC2)CC1 | > 20 µM |
| c1ccc(CNc2ccnc(-c3ccoc3)n2)cc1 | > 20 µM |
| COc1ccc(-c2nc3cnc(N4CCOCC4)nc3n(CCc3ccccc3)c2=O)cc1 | > 20 µM |
| CC(=O)N1CCC2(CCCN(c3ccccn3)C2)CC1 | > 20 µM |
| COCCn1c(=O)c(-c2cn(C)c3ccccc23)nc2cncnc21 | 11.9 µM |
| COCCn1c(=O)c(-c2ccccc2)nc2cnc(Oc3ccccc3)nc21 | > 20 µM |
| COc1cccc(Cn2c(=O)c(-c3cccs3)nc3cnc(Nc4ccccc4)nc32)c1 | > 20 µM |
| COCCn1c(=O)c(-c2ccc(F)c(F)c2)nc2cncnc21 | > 20 µM |
| c1ncc(-c2ccc3c(c2)OCO3)c(NCCc2cnc[nH]2)n1 | > 20 µM |
| CN(C)Cc1ccccc1-c1nc(NCc2cccs2)c2ccccc2n1 | > 20 µM |
| CNc1nc(-c2c(C)noc2C)nc2ccccc12 | > 20 µM |
| COc1cccc(-c2ccc3ncnc(NCCc4c[nH]c5ccc(OC)cc45)c3c2)c1 | > 20 µM |
| CC(=O)N1CCC[C@@]2(CCN(C(=O)Nc3cccc(C#N)c3)C2)C1 | > 20 µM |
| CC(=O)NCCNc1nc(-c2ccccc2C(F)(F)F)nc2ccccc12 | > 20 µM |
| Cn1cccc1C(=O)N1CCC[C@@]2(CCN(C(=O)Nc3cccc(F)c3)C2)C1 | > 20 µM |
| COc1cccc(Nc2ncc3nc(-c4ccc(Cl)cc4)c(=O)n(C[C@H]4CCCO4)c3n2)c1 | > 20 µM |
| O=C(c1cnccn1)N1CCC[C@@]2(CCN(Cc3nccs3)C2)C1 | > 20 µM |
| Cc1ccccc1-c1nc(N2CCNCC2)c2ccccc2n1 | > 20 µM |

Source: PubChem BioAssay (NCATS)
